From PubChem BioAssay
Most compounds without a hit are left out; they make up all but 6.1% or so of the library.
MMP13 inh = human MMP13 inhibitors, primary screen, biochemical, FRET peptide cleavage; AID 570, 2006; Collagenase 3 (Homo sapiens), P45452; MMP-13 fTHP FRET cleavage, Mca fluorescence; actives 0.07% (n = 65,000); inhibition, % at 4 µM;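 active means inhibition above the mean of compound-free control plate wells plus 3 SD, cut at about 14% in these data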;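 further: 0% = DMSO wells and 100% = wells with reference MMP-13 inhibitor after basal subtraction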
M1 ag = M1 muscarinic receptor agonists, primary screen, CHO-M1 cells, Fluo-4 calcium, agonist mode; Muscarinic acetylcholine receptor M1; Fluo-4 calcium fluorescence; active compounds read high; B-score at 10 µM; actives 3% (n = 64,000); AID 626, 2007;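 active means fluorescence rise, raw or as B-score row- and column-corrected plate score, outside the 99.7% band of its plate's samples, either direction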
Cdc25B block = inhibitors of Cdc25B phosphatase catalytic domain, primary screen, biochemical, OMFP fluorescence; M-phase inducer phosphatase 2 (Homo sapiens), P30305; recombinant Cdc25B, OMFP fluorescence Ex485/Em525; inhibition, %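 (compounds tested at 10 µM final in the well)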; actives 0.1% (n = 65,000); AID 368, 2006; in the data active means inhibition above about 50%
Hsp90 block = tumor Hsp90 inhibitors, primary screen, cell lysate, fluorescence polarization, NCI-N417 lysate | Cy3B-geldanamycin FP displacement | AID 429, 2006 | Heat shock protein HSP 90-alpha (Homo sapiens), P07900 | actives 0.35% (n = 64,000) | inhibition, % at 30 µM;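 active means inhibition above 50%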;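 further: 0% = tracer plus lysate wells and 100% = tracer alone without lysate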
MKP-1 inh = MKP-1 phosphatase inhibitors, primary screen, biochemical, in vitro; actives 0.15% (n = 65,000); AID 374, 2006; recombinant MKP-1, OMFP hydrolysis fluorescence; Dual specificity protein phosphatase 1 (Homo sapiens), P28562; inhibition, %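 (compounds tested at a single concentration somewhere between 10 and 100 µM)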;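 active means inhibition above about 50%, limit read from the data; inconclusive means inhibition over screen mean plus 3 SD, below that limit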;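 further: 0% = DMSO max control wells and 100% = wells with enzyme stopped by NaOH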
M1 antag = antagonists of rat M1 muscarinic receptor | Muscarinic acetylcholine receptor M1 (Rattus norvegicus), P08482 | B-score at 10 µM | actives 3.4% (n = 64,000) | CHO-M1 cells, Fluo-4 calcium, ACh EC80 antagonist mode; active compounds read low;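 active means calcium fluorescence response, raw or row-and-column corrected B-score, differing from the plate sample mean either way at a set confidence level, mostly lower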
Target sequence (P08482 whole entry, looked up): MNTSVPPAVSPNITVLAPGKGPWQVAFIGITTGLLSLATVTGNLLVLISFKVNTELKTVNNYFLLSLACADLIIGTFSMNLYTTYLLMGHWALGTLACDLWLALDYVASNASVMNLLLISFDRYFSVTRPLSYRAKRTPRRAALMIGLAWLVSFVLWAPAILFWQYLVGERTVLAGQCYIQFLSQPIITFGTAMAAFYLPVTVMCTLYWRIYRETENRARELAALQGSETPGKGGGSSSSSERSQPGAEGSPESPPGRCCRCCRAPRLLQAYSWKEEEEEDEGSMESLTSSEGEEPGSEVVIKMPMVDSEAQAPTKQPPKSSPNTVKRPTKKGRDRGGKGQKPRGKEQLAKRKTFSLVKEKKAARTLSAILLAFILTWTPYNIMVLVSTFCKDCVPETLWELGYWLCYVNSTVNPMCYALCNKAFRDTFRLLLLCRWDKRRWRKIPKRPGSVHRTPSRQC
M1 ag confirm = rat M1 muscarinic receptor agonists, confirmation, CHO-M1 cells, Fluo-4 calcium, duplicate retest. shares compounds with M1 ag. Fluo-4 calcium fluorescence, agonist mode; actives lie on both sides. fluorescence change (max-min) at 10 µM. actives 19% (n = 1,700). AID 1488, 2009;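 active means fluorescence change differs from the solvent-only DMSO control mean at a set confidence level in both duplicate runs; inconclusive means differs from solvent-only control mean in just one of two runs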;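 further: an EC20 dose of acetylcholine follows compound addition during the same imaging run; raw fluorescence intensity difference in instrument units with no normalization to controls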
M4 agonist ctr = agonist activity at rat M4 receptor, confirmation, counter-screen for M1 allosteric modulator project, cell-based, agonist mode; actives 9% (n = 1,700); fluorescence change (max-min) at 10 µM; AID 1741, 2009; shares compounds with M1 ag; CHO M4/Gqi5 cells, Fluo-4 calcium fluorescence; actives lie on both sides;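 active means fluorescence change differing from the plate's solvent-only control wells at 99.7% confidence in both duplicates, whether higher or lower; inconclusive means differs from solvent controls in only one of two duplicates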
M1 antag conf = rat M1 muscarinic receptor antagonists, confirmation, CHO cells, Fluo-4 calcium, duplicate; shares compounds with M1 antag; ACh EC80 antagonism; active compounds read low; calcium response (max-min fluorescence) at 10 µM; actives 43% (n = 1,700); AID 677, 2007;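 active means calcium response below the same-plate mean of wells given acetylcholine alone at its 80%-effect dose, minus 3 SD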;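 further: raw fluorescence intensity difference in arbitrary instrument units and not normalized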
mGluR4 antag = human mGluR4 response to M1 antagonist hits, M1 allosteric modulator project, cell-based, antagonist mode, secondary assay 1 | CHO-mGluR4 calcium flux, Fluo-4 fluorescence, glutamate EC80; active compounds read low | shares compounds with M1 antag | actives 0.9% (n = 1,700) | fluorescence response (max-min) at 10 µM;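 active means fluorescence response below the plate's average for near-maximal glutamate wells, less 3 SD of those wells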;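 further: raw unnormalized fluorescence span taken in the window right after glutamate addition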
An asterisk follows results filed as active; ? = inconclusive; nt = no result given.

SMILES	MMP13 inh	M1 ag	Cdc25B block	Hsp90 block	MKP-1 inh	M1 antag	M1 ag confirm	M4 agonist ctr	M1 antag conf	mGluR4 antag
CC(C)[C@@]1(NC(=O)[C@@H]2C=C3c4cccc5[nH]cc(c45)C[C@H]3N(C)C2)O[C@@]2(O)[C@@H]3CCCN3C(=O)[C@H](Cc3ccccc3)N2C1=O	-39.2	60.2*	-4.5	-9.3	23.7	0.729	nt	nt	nt	nt
CCOc1ccc(-n2c(O)c(C=NCCN3CCNCC3)c(=O)[nH]c2=O)cc1	3.6	0.554	21.8	-0.2	-19.8	-0.0321	nt	nt	nt	nt
Cc1[nH]c2c(Cl)cccc2c1CCN	-0.6	0.217	9.4	-3.6	4.4	-2.84*	nt	nt	621	191
COc1ccc2[nH]c(C[N+](C)(C)C)cc2c1	nt	nt	nt	-1.9	nt	nt	nt	nt	nt	nt
COc1cccc(CNC2CN3CCC2CC3)c1OC (stereo unspecified)	-4.7	0.218	0.8	-2.9	-17.5	-5.14*	nt	nt	392*	196
NCC#Cc1ccccc1	nt	nt	nt	0.4	nt	nt	nt	nt	nt	nt
COc1ccc2[nH]cc(CCN3CCCC3)c2c1	nt	nt	nt	-10.3	nt	nt	nt	nt	nt	nt
CCOC(=O)C1C2c3ccccc3O[C@@]1(C)N=C1SCC(=O)N12 (stereo partly specified)	-0.1	-0.166	-4.9	-0.3	4.3	1.13*	nt	nt	nt	nt
COc1ccc2c(c1)CC1(CN2C)C(=O)NC(=O)N(CCc2ccccc2)C1=O (stereo unspecified)	0.5	-1.65	12.1	-15.1	1.3	0.893	nt	nt	nt	nt
CCC(=NCc1ccc2c(c1)OCO2)c1c(O)n(C)c(=O)n(C)c1=O	-9.9	2.88*	3.6	-3.0	-7.3	-0.613	11.8	-34.5	nt	nt
O=C1CCCC2C3CCCN4CCCC(CN12)C34 (stereo unspecified)	5.6	-2.49*	7.5	-11.6	-0.4	-0.228	-10.8	-44.7	nt	nt
O=C(c1cc2ccccc2oc1=O)N1CCC2(CC1)OCCO2	-0.6	-0.0829	-8.8	-4.3	2.4	-3.7*	nt	nt	609	230
CCCCCn1c(N)c(C(=O)NCCN2CCOCC2)c2nc3ccccc3nc21	-183.5	0.442	-33.0	-6.9	36.1	-0.0224	nt	nt	nt	nt
CCOC(=O)C1CCN(/C=C2/C(=O)NC(=O)N(c3ccc(OCC)cc3)C2=O)CC1	1.6	-3.31*	-29.0	2.4	11.8	-0.125	-7.03	-22.6	nt	nt
Cc1c(C(=O)N2CCC3(CC2)OCCO3)oc2ccccc12	-1.5	-0.453	-2.2	-6.3	-8.4	-2.28*	nt	nt	519	171
CN(C)CCc1nc2ccccc2c(=O)n1-c1ccccc1	-1.0	0.839	-22.8	0.2	-2.2	-6.25*	nt	nt	475	249
COc1ccc(CC2C(=O)N(C)C(=O)N(C)C2=O)c(OC)c1	2.8	6.47*	-0.6	-8.1	-7.5	-3.59*	-3.88	-23.8	nt	nt
CCCCOCCCn1c(N)c(C(=O)OCCOC)c2nc3ccccc3nc21	-367.5	3.24	30.2	-1.8	-14.0	-4*	nt	nt	20.9*	229
CC(=NCc1ccc2c(c1)OCO2)c1c(O)n(C)c(=O)n(C)c1=O	0.8	-1.06	-7.1	-0.6	-1.3	0.0592	nt	nt	nt	nt
NC(=O)CI	nt	nt	nt	0.7	nt	nt	nt	nt	nt	nt
OC(COCc1ccc(Cl)cc1)CN1CC=C(c2ccccc2)CC1 (stereo unspecified)	-5.5	-2.8*	-15.7	-0.8	10.0	-4.04*	-6.81	-22.3	475*	177
C[C@H]1C2Cc3ccc(O)cc3C1(C)CCN2CC1CC1 (stereo partly specified)	nt	nt	nt	0.7	nt	nt	nt	nt	nt	nt
COc1ccc2c3c1O[C@H]1C(=O)CC[C@@]4(O)C(C2)N(CC2CC2)CCC314 (stereo partly specified)	nt	nt	nt	-1.2	nt	nt	nt	nt	nt	nt
Cc1ccc2nc(N3CCC(C(=O)N4CCC5(CC4)OCCO5)CC3)sc2c1	3.0	-0.0485	-19.4	9.6	8.2	-0.997*	nt	nt	471*	247
CCOC(=O)c1c(C)n(Cc2ccccc2)c2ccc(OCC(O)Cn3nc(C)nc3C)cc12 (stereo unspecified)	-13.6	1.95	-14.5	-2.2	19.2	-1.47	nt	nt	nt	nt
SMILES	MMP13 inh	M1 ag	Cdc25B block	Hsp90 block	MKP-1 inh	M1 antag	M1 ag confirm	M4 agonist ctr	M1 antag conf	mGluR4 antag
O=C(O)c1cc2ccccc2oc1=O	2.8	-1.13	-39.8	-2.8	-7.4	-0.337	nt	nt	nt	nt
COc1ccc(C(CC(=O)N2CCC3(CC2)OCCO3)NS(=O)(=O)c2ccc(F)cc2)cc1 (stereo unspecified)	1.0	-0.303	52.3*	2.7	2.8	-0.12	nt	nt	nt	nt
NC(=O)COc1c(F)cc(SCCNS(=O)(=O)c2ccccc2)cc1F	nt	nt	nt	-0.7	nt	nt	nt	nt	nt	nt
COc1ccc2c(c1)c(C(=O)CN1CCN(C)CC1)c(C)n2Cc1ccccc1	-0.6	2.6*	-16.4	-1.7	-8.3	-0.474	?	-71.3	nt	nt
c1ccc(C(OCCN2CCNCC2)c2ccccc2)cc1	2.2	0.492	-0.7	1.4	17.5	-14.3*	nt	nt	148*	219
N[C@@H](CCl)C(=O)O	nt	nt	nt	2.1	nt	nt	nt	nt	nt	nt
O=C1NC(=O)C2(Cc3c(nc4ccccn4c3=O)N3CCCCCC32)C(=O)N1Cc1ccccc1 (stereo unspecified)	-6.0	11.6*	1.1	-9.1	35.0	0.26	-10.8	-22.2	nt	nt
CCN(CC)CCCNC(=O)c1c(O)c2ccccc2n(Cc2ccccc2)c1=O	-1.4	-0.267	-29.6	3.7	-27.7	-5.39*	nt	nt	393*	210
C[C@H]1CCCC(=O)CCC/C=C/c2cc(O)cc(O)c2C(=O)O1	2.3	-0.384	-15.4	87.1*	1.4	0.00879	nt	nt	nt	nt
NCCCP(=O)(O)O	nt	nt	nt	-1.9	nt	nt	nt	nt	nt	nt
CN(N=O)c1ccc(O)c(O)c1	nt	nt	nt	92.8*	nt	nt	nt	nt	nt	nt
CC1OC1P(=O)(O)O (stereo unspecified)	nt	nt	nt	0.5	nt	nt	nt	nt	nt	nt
